One may read the inhibition as the change of the read-out against control, counted positive when it falls.

Screen size: about 290,000 compounds; about 150 (0.052%) were called active. This is one part of a sample in which actives are shown more often than they occur. Entries with a potency or affinity are not part of this list. A number with no mark means an inactive call.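 How the source made its calls: active means inhibition of at least 50% with at least 30 cells and total cytoplasm GFP at most 10,000,000; inconclusive means under 30 cells or total GFP of 10,000,000 plus; inactive means the rest.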

The target in this assay is G-protein coupled receptor 35 (Homo sapiens) (UniProt Q9HC97). The experiment in a line: GPR35 antagonists blocking zaprinast-driven arrestin recruitment, primary screen, imaging, U2OS, beta-arrestin-GFP, zaprinast agonist (AID 2058). Conditions: U2OS GPR35 beta-arrestin-GFP translocation imaging, zaprinast antagonism; at 10 µM; active compounds read high. On the technique in general: Recruitment of arrestin is a read-out of receptor activation apart from second messengers.
Chain of G-protein coupled receptor 35 (Homo sapiens) (Q9HC97 whole entry, looked up): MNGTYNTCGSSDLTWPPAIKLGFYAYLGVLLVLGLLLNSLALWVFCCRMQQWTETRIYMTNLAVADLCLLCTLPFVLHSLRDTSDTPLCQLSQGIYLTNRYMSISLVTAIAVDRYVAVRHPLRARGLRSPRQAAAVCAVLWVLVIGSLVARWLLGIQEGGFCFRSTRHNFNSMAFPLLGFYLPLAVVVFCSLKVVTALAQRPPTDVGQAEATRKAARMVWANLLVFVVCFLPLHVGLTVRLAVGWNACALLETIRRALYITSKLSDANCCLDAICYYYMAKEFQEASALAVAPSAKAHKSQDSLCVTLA
For the molecule `C[n+]1ccc(/C=C/c2c[nH]c3ccc(F)cc23)cc1`, the inhibition was -4.5%. In the case of `O=Cc1[nH]c2ccccc2c1N(C(=O)CCl)c1ccccc1` it was -1.1%; in that of `COc1cc(C(=S)N2CCOCC2)ccc1OC(=O)c1cc([N+](=O)[O-])c(C)c([N+](=O)[O-])c1`, 10.7%. For the molecule `CCCCC[C@H]1CN(CCCC)C(=O)[C@@H]1CC(=O)NCc1ccc(OC)cc1`, the inhibition was 8.5%. In the case of `COc1ccc(NC(=O)COC(=O)C2CC(=O)N(c3ccc(C)cc3)C2)cc1` (configuration not stated) it was -10.1%.

With `Cc1ccc(C)c(NC(=O)Nc2ccc3c(c2)OCO3)c1`, the inhibition was -7.8%. Consider `COc1ccc(/C=N/N2C(=O)CN(C(=O)c3ccccc3)C2c2ccc(OC)cc2)cc1` (configuration not stated), for which the inhibition is 1.5%.

As for `O=C1C(=O)N(CCN2CCOCC2)C(c2cccc(Cl)c2)/C1=C(\O)c1ccc2c(c1)OCCO2` (configuration not stated), the inhibition was -1.2%.

Regarding `O=[N+]([O-])c1ccc2[nH]nc(-c3ccccc3)c2c1`, the inhibition was -6.7%. With `CC(C)(C)c1ccc(/C=C2\CCn3c2nc2cc(C(=O)O)ccc2c3=O)cc1`, the inhibition was 17.9%. In the case of `CC(=O)N1CC=C2C(C#N)=C(N)C(C#N)(C#N)[C@H](c3ccoc3)[C@H]2C1` it was 2.7%. For `Cc1csc2c(N3CCC(C(=O)O)CC3)ncnc12`, the inhibition is -2.1%.

Turning to `O=C(/C=C\c1ccccc1)NCC(=O)N/N=C/c1ccc(O)cc1O`, the inhibition is 10.7%.

Consider `COc1cccc(N2C(=O)CC(NNC(=O)c3cccs3)C2=O)c1` (configuration not stated), for which the inhibition was -15.4%. In the case of `CCOc1ccccc1/C=N/NC(=O)c1c(C)nc2ccc(Br)cn12` it was 10.2%.

For the molecule `COc1ccc(/C=C2/SC(=S)N(Cc3ccccc3)C2=O)cc1O`, the inhibition was -18.7%. Take `CC(C)CNS(=O)(=O)c1ccc2c(c1)OCCO2`: the inhibition was 13.4%. In the case of `CC(=O)Nc1ccc(-c2nnc(SCc3ccccc3C#N)n2C)cc1` it was -3.6%; in that of `CC(C)CCn1c(CN2CCOCC2)nc2c1c(=O)n(C)c(=O)n2C`, -9.6%. In the case of `CCSC1=NSC2=NC(=O)/C(=C\c3coc4ccccc4c3=O)C(=N)N12` it was 36.4%. With `Cc1ccc(F)cc1NC(=O)CSc1nc(Nc2ccccc2)nc(N2CCOCC2)n1`, the inhibition is 17.7%. Take `CSc1nc2ccccc2cc1/C=C(\C#N)c1ccccc1`: the inhibition was 3.1%. As for `COC(=O)c1[nH]c2cccc(C)c2c1NC(=O)CN1CCN(C(=O)c2ccco2)CC1`, the inhibition was 21.8%. As for `Cc1cc(C)c(S(=O)(=O)N2CCCOC2CNC(=O)C(=O)NCc2cccs2)c(C)c1` (configuration not stated), the inhibition is -5.9%.

On to `COc1ccc(C(=O)Nc2ccc(Cl)cc2C(=O)NCc2ccco2)cc1`, for which the inhibition is 14%. Take `N=C1/C(=C\c2ccc(-c3ccc(C(=O)O)cc3)o2)C(=O)N=C2SC=C(c3ccccc3)N12`: the inhibition was 43%. In the case of `Cc1c(NC(=S)N/N=C/c2ccc(N(C)C)cc2)c(=O)n(-c2ccccc2)n1C` it was 5.5%; in that of `COc1ccccc1N1CCN(S(=O)(=O)c2ccc(Cl)s2)CC1`, -2.5%.

For the molecule `C/C(=N/NC(=O)CNC(=O)C1COc2ccccc2O1)c1cccc(O)c1` (configuration not stated), the inhibition was 0.2%. To `CCCc1ccc(/C=C2\C(=O)c3ccccc3C(O)=C2C(=O)OCC)cc1` belongs 21.2%; to `COC(=O)c1cc(OC)c(OC)cc1N1C(=O)CCCC1=O`, 8.7%; to `CC(C)N1C(=O)S/C(=C\c2ccc(-c3ccc(Cl)c(C(=O)O)c3)o2)C1=O`, -27.6%. `O=C(CCCN1C(=O)/C(=C\c2ccccc2)SC1=S)Nc1ccc(O)cc1`: the inhibition was 23.5%. On to `O=C1Oc2ccccc2C(=O)/C1=C/N1CCN(c2ccccc2F)CC1`, for which the inhibition is -6.9%. As for `Fc1cccc(Cl)c1CSc1ccc(-c2cccnc2)nn1`, the inhibition was 5.4%.

Turning to `COc1ccccc1N1CCN(CCCn2c(=S)[nH]c3ccccc3c2=O)CC1`, the inhibition was -1.1%. For the molecule `CC(C)c1ccc(/C=C2\NC(=S)N(Cc3cccnc3)C2=O)cc1`, the inhibition was -2.8%. Turning to `CCc1c(C)sc(NC(=O)c2ccco2)c1C(=O)N1CCOCC1`, the inhibition is -15.5%. Take `COc1ccc(C(=O)/C=C/c2ccc(N(C)C)cc2)c(OC)c1`: the inhibition was 21.5%.

On to `CCN(CC)S(=O)(=O)c1ccc(Cl)c(NC(=O)c2ccccc2C)c1`, for which the inhibition is 4.8%. To `Cc1cccc(N=Cc2[nH]c3ccc(Br)c(Cl)c3c2O)c1` belongs 54% (active). Take `C=CCC(O)(CC=C)CNC(=O)C1CCC(=O)N(CCCc2ccccc2)C1` (configuration not stated): the inhibition is 1.6%. Turning to `O=C(CN1C(=O)S/C(=C/C=C/c2ccccc2)C1=O)Nc1ccc(C(=O)O)cc1`, the inhibition was -12.3%. To `CCS(=O)(=O)c1ncc(Cl)c(C(=O)Nc2ccc(S(=O)(=O)N3CCC(C)CC3)cc2)n1` belongs 27.7%; to `CCC(NC(=O)NC1CCCCC1)c1ccccc1` (configuration not stated), 103% (active). In the case of `COc1cc(/C=C2/SC(=S)N(Cc3ccccc3)C2=O)cc(Cl)c1O` it was 74.4% (active). As to `COc1cccc(C(=O)NC(=S)Nc2ccccc2N2CCCCC2)c1`, the inhibition is 9.4%. In the case of `O=S(=O)(NCCSc1ccccc1)c1cccs1`, the inhibition was -13.8%.

In the case of `CCCN1C=CC(=CC=C(C#N)C#N)C=C1`, the inhibition was 59.2% (active). In the case of `CC(/C=C1\SC(=O)N(CCCC(=O)O)C1=O)=C\c1ccccc1` it was -14.5%; in that of `COc1ccc(OCC(O)CNC(=O)Nc2ccccc2)cc1` (configuration not stated), 1.5%. In the case of `CCc1ccccc1NC(=O)c1cccc(NC(=O)/C=C/c2ccco2)c1` it was 10.4%; in that of `O=C(/C=C/c1ccco1)Nc1ccccc1C(=O)Nc1cccc(C(=O)O)c1`, -11.1%; in that of `CC(/C=C1\SC(=S)N(CCC(=O)Nc2ccc(O)cc2)C1=O)=C\c1ccccc1`, 0.1%. To `CN(C(=O)COC(=O)c1ccccc1NC(=O)c1ccco1)C1CCS(=O)(=O)C1` (configuration not stated) belongs 29.1%; to `COc1ccc(/C=C2\OC(=S)N(C)C2=O)cc1`, 22.6%; to `CC(=O)N(Cc1cc2c(C)cc(C)cc2[nH]c1=O)C1CCCCC1`, 1.4%. Turning to `CN(C(=O)c1ccc2ccccc2c1)c1ccccn1`, the inhibition was 13.4%. Take `COc1ccc(C(=O)NNS(=O)(=O)c2ccccc2)cc1`: the inhibition was -5.9%. Consider `CCCn1c(=O)[nH]c(=O)c2c1nc(-c1ccc(C(F)(F)F)cc1)n2CCOC`, for which the inhibition is 2.1%. Consider `CCOC(=O)CN1CC23C=CC(O2)C(C(=O)NCc2ccccc2OC)C3C1=O` (configuration not stated), for which the inhibition is 13.9%.

With `Cn1cc(/C=C/c2cc[n+](C)cc2)c2cc(Cl)ccc21`, the inhibition is 54.7% (active).

The record behind these values is PubChem BioAssay AID2058 (Sanford-Burnham Center for Chemical Genomics, 2009).
